Experimental findings from PubChem BioAssay (EPA / NIEHS) are described below.

Activity calls are given as the source filed them. The calls were made as follows: active = hit-call score of the fitted dose curve at least 0.9, where 1 is the maximum; inactive = score below 0.9.

This test can be described thus: BSK_KF3CT_SRB: Viability Assessment in the BioMAP Diversity Plus: KF3CT Assay (AID 2283069).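 Also: fitted for both signal gain and loss against DMSO baseline.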 The settings on record: primary human keratinocytes with fibroblasts. The protocol:
BSK_KF3CT is a cell-based, multiplexed-readout assay that uses keratinocytes and foreskin fibroblasts, a human skin primary cell co-culture, with measurements taken at 24 hours after chemical dosing in a 96-well plate.BSK_KF3CT_SRB is an assay component measured in the BSK_KF3CT assay. It measures 0.1% sulforhodamine related to cell death using Sulforhodamine staining technology.Data from the assay component BSK_KF3CT_SRB was analyzed into 1 assay endpoint. This assay endpoint, BSK_KF3CT_SRB, was analyzed with bidirectional fitting relative to DMSO as the negative control and baseline of activity. Using a type of viability reporter, gain or loss-of-signal activity can be used to understand changes in the signaling. Furthermore, this assay endpoint can be referred to as a primary readout, because this assay has produced multiple assay endpoints where this one serves a signaling function. To generalize the intended target to other relatable targets, this assay endpoint is annotated to the cell morphology intended target family, where the subfamily is cell conformation.
The levels of cell surface (or secreted, indicated by the prefix "s") biomarker endpoints were measured by ELISA. Overt cytotoxicity to cells in confluent adherent cultures (all systems other than the BT system) was assessed by measuring total protein levels using sulforhodamine B (SRB) staining in parallel cultures at the time of biomarker measurements, indicated as SRB endpoints. For proliferation assays for adherent cell types, individual cell types are cultured at sub-confluence and relative cell numbers quantified by SRB staining at time points optimized for each system (48 h: 3C and CASM3C systems; 72 h: BT and HDF3CGF systems; 96 h: SAg system). SRB was performed by staining cells with 0.1% SRB after fixation with 10% TCA and reading wells at 560 nm.Viability and proliferation of PBMC (T cells) was quantified by Alamar Blue reduction for the SAg and BT systems. For PBMC viability (referred to as PBMC Cytotoxicity within the assay endpoint names), cells were plated (75,000/well in a 96-well plate) and then chemical samples added for 1 h before addition of activators, SEB and TSST-1 (20 ng/mL final concentration each). Cells were incubated for 90 h. Then, Alamar Blue (20 uL/well) (Invitrogen, Cat DAL1100) was added for 6 h, and the plates were read with a fluorescence microplate reader at 546/580 nm (excitation/emission). For PBMC proliferation, cells were plated and activated as above but incubated for only 16 h prior to addition of Alamar Blue. Plates were read after 6 h.
With `CCCCCCCCCCCCCCOS(=O)(=O)O`, the AC50 (in general, the concentration at which the activity in the assay is half-maximal) was 8 µM (active).

As to `CCOCCOCCO`, the outcome was inactive.

On to `CC(C)c1cccc(C(C)C)c1NC(=O)NS(=O)(=O)c1cc(C(C)(C)O)co1`, for which the result was inactive.

Take `COC(=O)[C@H]1[C@H]2C[C@@H]3c4[nH]c5cc(OC)ccc5c4CCN3C[C@H]2C[C@@H](OC(=O)c2cc(OC)c(OC)c(OC)c2)[C@@H]1OC`: the outcome was inactive.

Take `CCCCCCC(C=O)=Cc1ccccc1`: the outcome was inactive.

Regarding `CCCCCCC(CCCCCCCCCCC(=O)OCC(COC(C)=O)OC(C)=O)OC(C)=O` (stereo not given), the result was inactive.

For `CCC(C)N(C)C(=O)c1cc2ccccc2c(-c2ccccc2Cl)n1` (stereo not given), the outcome was inactive.

On to `CC(=O)OC1CC(C)OC(C)O1` (stereo not given), for which the result was inactive.

On to `CC(C)OC(=O)C(C)(C)Oc1ccc(C(=O)c2ccc(Cl)cc2)cc1`, for which the outcome was inactive.

On to `CCCCc1nc2cccnc2n1Cc1ccc(-c2ccccc2-c2nnn[nH]2)cc1`, for which the result was inactive.

On to `CCCCC(CC)CO` (stereo not given), for which the result was inactive.

Consider `O=C1OC(c2ccc(O)cc2)(c2ccc(O)cc2)c2ccccc21`, for which the result was inactive.

Turning to `O=[Si]=O`, the outcome was inactive.

Take `O=C(Oc1ccccc1)c1cccc(C(=O)Oc2ccccc2)c1`: the result was inactive.

On to `CSc1ccc(Oc2ccc(S(N)(=O)=O)cc2CN(C)C)cc1C`, for which the outcome was inactive.

Regarding `OCC(O)CO`, the result was inactive.

Turning to `CC(C)COC(=O)CCCCC(=O)OCC(C)C`, the outcome was inactive.

As to `CCCCC(CC)COP(=O)(OCC(CC)CCCC)OCC(CC)CCCC` (stereo not given), the outcome was inactive.

On to `Cc1c(C)c2c(c(C)c1O)CCC(C)(COc1ccc(CC3SC(=O)NC3=O)cc1)O2` (stereo not given), for which the AC50 was 13.8 µM (active).

On to `O=C(NS(=O)(=O)/C=C/c1cccs1)c1ccc(F)cc1Br`, for which the result was inactive.

For the compound `C#CC(O)C(CC)CCCC` (stereo not given), the result was inactive.

Turning to `CN(C)C(=O)NC1(c2ccccc2)CCN(CCC[C@]2(c3ccc(Cl)c(Cl)c3)CCCN(C(=O)c3ccccc3)C2)CC1`, the result was inactive.

With `Nc1nc(Cl)nc2c1ncn2[C@H]1C[C@H](O)[C@@H](CO)O1`, the outcome was inactive.

For the compound `O=C(N[C@@H](c1ccccc1)[C@@H]1CCCCN1)c1cccc(C(F)(F)F)c1Cl`, the concentration at half-maximal activity (AC50) is 30.3 µM (active).

For `O=Cc1ccccc1C=O`, the result was inactive.

On to `NCCOCCOCCN`, for which the outcome was inactive.

With `CCN(CC)CCOc1ccc(C(=C(Cl)c2ccccc2)c2ccccc2)cc1`, the AC50 was 12 µM (active).

As to `CC(C)(O)c1ccc(CNC(=O)c2cccnc2Oc2ccc(F)cc2)cc1`, the outcome was inactive.

As for `Cn1cnc2c1c(=O)[nH]c(=O)n2C`, the outcome was inactive.

For the compound `O=C1CCCCC1`, the outcome was inactive.

Take `O=C(O)CC(O)(CC(=O)O)C(=O)O`: the outcome was inactive.

Regarding `NC1CCCCC1`, the outcome was inactive.

For `S=c1[nH]c2ccccc2s1`, the result was inactive.

As to `Oc1ccc(O)cc1`, the outcome was inactive.

Take `CCc1cc(C2=C(C(=O)O)N(c3ccccc3C(F)(F)F)S(=O)(=O)c3ccccc32)cc2c1OCO2`: the result was inactive.

With `OCC(CO)n1cnc(-c2ccc(F)cc2)c1-c1ccnc(Oc2ccccc2)n1`, the outcome was inactive.

For the compound `C/C=C/c1ccc(OC)cc1`, the result was inactive.

`Cc1cn([C@H]2C=C[C@@H](CO)O2)c(=O)[nH]c1=O`: the result was inactive.

Regarding `O=C(O)CN(CC(=O)O)CC(=O)O`, the result was inactive.

Consider `Oc1ccccc1O`, for which the outcome was inactive.
